Rows were chosen to be rich in hits. Some 21% of all compounds tested hit in one or more screens of this group.
CYP2C9 activ: human CYP2C9 activators, primary screen, biochemical, luminescence | Cytochrome P450 2C9 (Homo sapiens), P11712 | recombinant CYP2C9, luciferin-H conversion; hits give high values; factor 1 = untreated enzyme, 0 = blocked | activation factor at 5 µM | actives 1.4% (n = 96,000) | AID 1024, 2008;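 active = activation factor of 2 or more for CYP2C9 at a 5 µM dose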
CYP2C19 act: human CYP2C19 activators, primary screen, biochemical, luminescence; Cytochrome P450 2C19 (Homo sapiens), P33261; recombinant CYP2C19, luciferin-H EGE luminescence; hits give high values; 0 = fully inhibited enzyme, 1 = untreated enzyme; activation factor at 5 µM; 96,000 tested, under 10 active;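 active = activation factor of at least 2 at 5 µM in the primary screen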
Target sequence (P33261 whole entry, looked up): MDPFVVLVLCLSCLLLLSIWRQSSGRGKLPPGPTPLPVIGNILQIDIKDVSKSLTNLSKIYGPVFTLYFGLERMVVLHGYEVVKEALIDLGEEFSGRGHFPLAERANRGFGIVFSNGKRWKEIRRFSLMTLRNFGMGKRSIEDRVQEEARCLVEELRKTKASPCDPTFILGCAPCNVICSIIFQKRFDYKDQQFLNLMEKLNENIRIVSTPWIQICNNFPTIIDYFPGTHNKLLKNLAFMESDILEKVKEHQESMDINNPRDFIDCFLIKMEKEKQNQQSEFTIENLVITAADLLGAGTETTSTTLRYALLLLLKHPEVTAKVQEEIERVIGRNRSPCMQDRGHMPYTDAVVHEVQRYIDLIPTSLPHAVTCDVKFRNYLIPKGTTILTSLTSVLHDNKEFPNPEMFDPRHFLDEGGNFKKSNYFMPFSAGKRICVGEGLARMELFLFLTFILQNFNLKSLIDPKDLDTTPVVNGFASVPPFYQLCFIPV
MRP resist rev: reversal of MRP1-mediated doxorubicin resistance, primary screen, H69AR cells, doxorubicin co-treatment. H69AR cells + 2 uM doxorubicin, CellTiter-Glo, 72 h. differential viability (reversal), % at 10 µM. actives 0.04% (n = 85,000). AID 602, 2007;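 active = viability drop by adding the cancer drug above about 55%, with treated viability meeting a 40% cutoff, limit read from the data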;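 note: larger differential means the compound sensitizes cells more to doxorubicin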
MRP-1 activ: H69AR viability gain despite doxorubicin, primary screen, MRP-1 activator project, H69AR cells, CellTiter-Glo | viability rescue | actives 0.61% (n = 140,000) | viability increase, % at 10 µM | AID 799, 2007;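 active = viability gain under doxorubicin at or above a set limit, the compound median plus 3 SD, cut at about 4.7% in these data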;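 note: MRP-1 overexpressing cells given doxorubicin 25 µM after compound pretreatment; 18-22 h compound pretreatment then 72 h with doxorubicin before readout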
CYP2C9 inh: blockers of cytochrome P450 2C9 activity – biochemical, luminescence, ADME assay, primary screen; inhibition, % at 5 µM; P11712; actives 20% (n = 96,000); CYP2C9 Supersomes, luciferin-H conversion;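 active = blocking of liver enzyme CYP2C9 beyond about 50% at 5 µM, limit read from the data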
CYP2C19 inh: blockers of cytochrome P450 2C19 activity – biochemical, luminescence, ADME assay, primary screen; P33261; AID 778, 2007; CYP2C19 Supersomes, luciferin-H EGE luminescence, 30 min; actives 21% (n = 96,000); inhibition, % at 5 µM;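 active = CYP2C19 inhibition above a set limit at 5 µM in the primary screen, cut at about 50% in these data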
Numbers stand for hits; i = inactive; nt = no result given.

SMILES | CYP2C9 activ | CYP2C19 act | MRP resist rev | MRP-1 activ | CYP2C9 inh | CYP2C19 inh
Cc1nc2c3ccccc3[nH]c(=O)n2n1 | nt | nt | i | i | nt | nt
COc1ccc(NC(=O)c2ccc(C)o2)c([N+](=O)[O-])c1 | nt | nt | nt | i | nt | nt
CC1CCN(C(=O)CSc2nnc(CSc3ncccn3)n2C)CC1 | i | i | i | i | i | i
COc1ccc(N=c2oc3cc(O)ccc3cc2C(=O)NCC2CCCO2)cc1 (configuration not stated) | i | i | i | i | 52 | i
O=C(Nc1ccc2c(c1)OCO2)C(c1ccccc1)N1CCCCC1 (configuration not stated) | i | i | i | i | 60 | 58
Cc1ccc2c(c1)N(CC(=O)NCc1cccs1)C(=O)C(C)O2 (configuration not stated) | i | i | i | i | i | i
Cc1ccc(NC2=C(Cl)C(=O)OC2OC(=O)c2ccco2)cc1 (configuration not stated) | i | i | i | i | 91 | 50
COc1cc(CC(=O)Nc2ncc(C)s2)cc(OC)c1OC | i | i | i | i | 54.2 | 73.2
CCOc1ccc(-c2nc(N)ncc2-c2ccccc2)c(O)c1 | i | i | i | i | i | i
Cc1cc(-c2ccccc2)c(C#N)c(SCC(N)=O)n1 | 3 | i | i | i | i | i
CN(C(=O)c1ccc(NC(=O)c2cnccn2)cc1)C1CCCCC1 | nt | nt | i | nt | nt | nt
O=C(NCCC1=CCCCC1)c1ccc2c(c1)N(Cc1ccccc1)C(=O)CS2 | i | i | i | i | 75 | i
O=C(CN1CCOCC1)Nc1ncc(Cc2cccc3ccccc23)s1 | i | i | nt | i | i | i
Cc1ccsc1/C=N/NC(=O)Cn1cnc2ccccc21 | nt | nt | nt | i | nt | nt
CC1(C)NC(=O)N(CC(O)Cn2nnc3ccccc32)C1=O (configuration not stated) | i | i | nt | i | i | 69
CCOc1ccccc1NC(=O)CN1CCC(NC(=O)c2ccccc2)CC1 | i | i | i | i | i | 95
CCOC(=O)C1CCN(C(=O)CN(c2ccc(Cl)c(C(F)(F)F)c2)S(C)(=O)=O)CC1 | i | i | i | i | i | i
O=C1c2ccccc2S(=O)(=O)N1CCOc1ccc(F)cc1 | i | i | i | i | 63.4 | 99.4
COc1ccc2[nH]c(=O)c(CN(Cc3ccc(C)cc3)Cc3nnnn3CC3CCCO3)cc2c1 (configuration not stated) | i | i | i | i | 84 | 60
COC(=O)CC(NC(=O)c1ccco1)c1cccc2ccccc12 (configuration not stated) | i | i | i | i | i | 64
CCOC(=O)C(NC(=O)CC)C(O)c1cccc([N+](=O)[O-])c1 (configuration not stated) | i | i | nt | i | i | i
CCNC(=S)N1CCN(S(=O)(=O)c2cccc(C(F)(F)F)c2)CC1 | nt | nt | nt | i | nt | nt
CC1(C)CC(=O)C2=C(C1)Nc1[nH]n(-c3ccccc3)c(=O)c1C2c1ccc2c(c1)OCO2 (configuration not stated) | i | i | i | i | i | 55
CCC(=O)Nc1cccc(NC(=O)c2cccc([N+](=O)[O-])c2)c1 | i | i | nt | i | i | i
COc1ccc(Cl)cc1Nc1nc(-c2sc(NC(=O)C(C)(C)C)nc2C)cs1 | i | i | nt | i | i | i
SMILES | CYP2C9 activ | CYP2C19 act | MRP resist rev | MRP-1 activ | CYP2C9 inh | CYP2C19 inh
COc1cc(Cc2ccc(N)c(OC)c2)ccc1N | nt | nt | nt | i | nt | nt
Cc1cc(NC(=O)c2cc(-c3ccc(C)s3)nc3ccccc23)no1 | i | i | i | i | 86 | 67
C#CCn1c(S(=O)(=O)Cc2ccc(F)cc2)nc(-c2ccccc2)c1-c1ccccc1 | i | i | nt | i | 91.6 | 97.6
COc1cccc(CNc2cccc3cccnc23)c1O | 2.2 | i | i | i | i | 81
O=C(COC(=O)/C(=C/c1cccs1)c1cccs1)NC(c1ccccc1)c1ccccc1 | nt | nt | nt | i | nt | nt
O=C(c1ccccc1[N+](=O)[O-])N1CCC(Cc2ccccc2)CC1 | i | i | nt | i | 60.2 | 66.2
CC(=O)NC(Cc1cccc(C)c1)C(=O)NC1CCN(C(=O)c2ccc([N+](=O)[O-])cc2)CC1 (configuration not stated) | nt | nt | nt | i | nt | nt
CCN(CC)S(=O)(=O)c1cccc2c(N(C)C)cccc12 | i | i | nt | i | i | 57
CC(C)N(C(=O)CSc1nnc(CN2CCCCCC2=O)n1-c1ccccn1)C(C)C | i | i | i | i | i | i
CC(=O)c1cccc(NC(=O)CN2C(=O)C3C4C=CC(C4)C3C2=O)c1 (configuration not stated) | i | i | i | i | 72 | 95
Cc1ccc(NC2=NC(c3ccccc3)n3c(nc(C)cc3=O)N2)c(C)c1 (configuration not stated) | i | i | i | i | i | 82.6
O=C(O)CCCCCNC(=O)c1ccccc1 | i | i | i | i | i | i
C=CCOC(=O)/C(=C\c1cccc2ccccc12)NC(=O)c1ccccc1 | i | i | nt | i | 78.2 | 82.5
CNC(=O)N(C1=NCC(C)S1)c1ccc(F)cc1F (configuration not stated) | i | i | i | i | i | 62
Cc1ccnc(SCc2cc(=O)c(OC(=O)c3ccc(Br)o3)co2)n1 | nt | nt | nt | i | nt | nt
Cc1ccccc1NS(=O)(=O)c1cc(C(=O)NCCC2=CCCCC2)ccc1Cl | i | i | nt | i | i | i
COC(=O)C(C)Oc1ccc(=O)[nH]n1 (configuration not stated) | i | i | i | i | i | i
Cc1ccc(C(=O)NN2C(=O)/C(=C/c3cn(C)c4ccccc34)SC2=S)cc1 | nt | nt | nt | i | nt | nt
COc1ccc(C2C(C(=O)Nc3ccccn3)=C(C)Nc3ncnn32)c(OC)c1 (configuration not stated) | i | i | nt | i | i | i
CCc1nnc(NC(=O)c2ccc(S(=O)(=O)N(CCOC)CCOC)cc2)s1 | 2 | i | i | i | i | i
CC(C)C(=O)NC(Nc1ccccc1F)C(Cl)(Cl)Cl (configuration not stated) | i | i | nt | i | 58.6 | 53.7
Cc1cc(C)cc(OCCCCCNCCO)c1 | nt | nt | i | i | nt | nt
CC1=NN(c2ccccc2)C(=O)/C1=C/c1cc2cc(C)ccc2nc1N1CCCCC1 | i | i | nt | i | 81.4 | 66.7
COc1ccc(S(=O)(=O)N2CCN(C(=O)CCC3CCCC3)CC2)cc1 | i | i | i | i | i | 55
CCn1nc(C(=O)OC(C(=O)c2c[nH]c3ccccc23)c2ccccc2)c2ccccc2c1=O (configuration not stated) | i | i | nt | i | 74 | i
COc1ccc(OC/C(O)=C(\C#N)c2nc3ccccc3[nH]2)cc1 | i | i | nt | i | i | i

Screens: PubChem BioAssay, several laboratories
